# In PubChem BioAssay AID720690 (Broad Institute, 2013):
# Results with a measured potency or affinity are listed apart. The source made the active and inactive calls.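 How the source made its calls: active means every repeat run showing a signal drop whose fitted half-maximal concentration is at most twice the top tested concentration; inconclusive means repeat runs disagree, or flat partial drop, or poor fit; inactive means the rest.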
# Assay: general mammalian cell viability loss – activator set, cherry-pick, cytotoxicity control for miR-122 modulator project, dose response (AID 720690)
# Details: HEK293T viability, CellTiter-Glo luminescence, 48 h; series mostly up to 26 µM
row,Structure (SMILES),outcome
1,CC(=O)Nc1ccc2c(c1)C(=O)N(C)[C@@H]1CC[C@H](CC(=O)NCCCN3CCOCC3)O[C@@H]1CO2,inactive
2,COCC(=O)N(C)C[C@@H]1[C@@H](c2ccccc2)[C@H](CO)N1C(=O)Cc1ccncc1,inactive
3,CCCNC(=O)C[C@@H]1CC[C@@H]2[C@H](COc3ccc(NC(=O)c4cc(F)cc(F)c4)cc3C(=O)N2C)O1,inactive
4,COc1ccc(-c2nc(NC(=O)CSc3nnc(C)s3)ns2)cc1,inactive
